Experiment [1] in a line: Her2 expression decrease, cell viability multiplex – SKBR3 breast tumor cells, AlphaScreen, ATP viability, primary screen (AID 461;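 active = Her2 level under about 52% in both replicate screens, with viability over 70% of control, limit read from the data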;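 for Her2 level: lower value means less Her2 protein in the cells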;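 for viability: percent of carrier control wells set as 100% viability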). Particulars: SKBR3 Her2 protein level, 18-24 h, measured here: SKBR3 viability, ATP luminescence, at 10 µM. A general note: Bead proximity is the source of the signal in Alpha formats.
Experiment [2] concerns the target Receptor tyrosine-protein kinase erbB-2 (Homo sapiens) (UniProt P04626). The description is as above. Particulars: 18-24 h, at 10 µM, stronger effect = lower value.
A short description of experiment [3]: reduced viability of SK-BR-3 breast cancer cells – cell-based, 24 h, human, pilot screen (AID 572;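 active = viability at or below 10% of carrier control in both of two separate runs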;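 note: compound exposure lasted between 18 and 24 h rather than exactly 24 h; 100% = carrier-treated control wells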). Particulars: SK-BR-3 viability, CellTiter-Glo luminescence, at 10 µM, stronger effect = lower value. In general terms: Cellular ATP, detected with luciferase, serves as a proxy for viable cell number.
Experiment [4] can be described thus: HUVEC growth inhibition – cell-based, human, primary screen (AID 575;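 active = viability at or below 30% in both replicate assays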;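 note: 100% = median of untreated cell wells with 0.1% DMSO on each plate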). Particulars: HUVEC proliferation, CellTiter-Glo luminescence, 72 h; at 10 µM; stronger effect = lower value.
A short description of experiment [5]: H69AR cell proliferation blockers – human, duplicate replicates, primary screen (AID 580;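 active = viability at or under a set limit in both replicates, limit being median viability minus 3 SD, cut at about 48% in these data, passing the limit was not always enough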;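 note: 100% = mean luminescence of untreated wells and 0% = no signal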). Particulars: H69AR lung tumor cells viability, ATP luminescence, 72 h; at 10 µM; stronger effect = lower value.
Experiment [6] is described as follows: MRP1 drug-resistance reversers in H69AR cells – cell-based, doxorubicin co-treatment, pilot screen (AID 601;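 active = viability loss from added drug above about 55%, and viability with drug at most 40%, in both replicates, limit read from the data, passing the limit was not always enough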). Particulars: CellTiter-Glo, 72 h, at 10 µM; for differential viability (reversal): stronger effect = higher value.
Experiment [7] in a line: yeast transport mutant growth inhibition pilot in 384-well plates, post-Golgi transport modulator project (AID 636; in the data active = inhibition above about 31%). Particulars: absorbance 615 nm, about 18 h, stronger effect = higher value.
Experiment [8] in a line: growth suppression of yeast trafficking mutant, preliminary HTS, modulators of trafficking downstream of Golgi apparatus project, 1536-format plate, OD 615 nm (AID 637; in the data active = inhibition above about 30%). Particulars: yeast transport mutant growth, absorbance 615 nm, 18 h; stronger effect = higher value.
Experiment [9] is described as follows: S. cerevisiae growth inhibition in permissive medium (OD615), pilot counter-assay for S. cerevisiae lifespan shortening project, permissive growth control (AID 705;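 active = growth inhibition above 25% in both replicates, a cutoff set 3 SD above the mean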). Particulars: OD615, 24 h, at 10 µM, stronger effect = higher value.
A short description of experiment [10]: S. cerevisiae growth inhibition in restrictive medium, OD615, pilot screen, restrictive growth control, yeast lifespan reduction project (AID 706;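 active = growth inhibition above a set limit, 3 SD over mean compound inhibition, in both replicates, cut at about 43% in these data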;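 note: modified DeaD lifespan yeast strain shifted to restrictive glucose medium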). Particulars: OD615, 48 h, at 10 µM, stronger effect = higher value.
Experiment [11] in a line: doxorubicin toxicity protection in MRP-1 cells – H69AR cells, CellTiter-Glo, duplicate, MRP-1 activator project, pilot screen (AID 807).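 Note: compound pretreatment 18-22 h then 72 h combined with doxorubicin; 0% = doxorubicin alone and 100% = vehicle without doxorubicin.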 Particulars: H69AR viability with doxorubicin, CellTiter-Glo luminescence; at 10 µM; stronger effect = higher value.
A short description of experiment [12]: viability of HCT116 without oncogenic beta-catenin – human colon tumor cells, pilot screen (AID 823;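 active = cell viability at or below a set limit in both duplicate runs, the limit being the all-compound median minus 4 SD, cut at about 23% in these data, passing the limit was not always enough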;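 note: 0% = wells killed by 20 µM Hyamine and 100% = untreated DMSO cell wells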). Particulars: HCT116 beta-catenin knockout viability, CellTiter-Glo, 60 h; at 10 µM; stronger effect = lower value.
Experiment [13] in a line: viability of PTEN-null HCT116 cells – cell-based, HCT116 clonal line, CellTiter-Glo, pilot screen (AID 824;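 active = viability at or below 27.92% in each of two runs, the all-compound median minus 4 SD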;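 note: 0% = 20 µM Hyamine control and 100% = vehicle cell control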). Particulars: HCT116 PTEN-deleted viability, 60 h, at 10 µM, stronger effect = lower value.
Experiment [14] is described as follows: RAM pathway blockade in budding yeast – dse1pr::URA3 reporter, 5-FOA selection, pilot screen (AID 869;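 active = inhibition over a set limit, the all-compound mean plus 3 SD, in both replicate runs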;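 note: 0% = DMSO wells with no growth and 100% = 10 µM 1-NA-PP1 with full growth; RAM network block rescues cells from 5-FOA so hits raise OD615 growth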). Particulars: S. cerevisiae dse1pr::URA3 5-FOA growth, OD615, 2 d; at 10 µM; stronger effect = higher value; strain carries analog-sensitive mutant Cbk1 kinase.
Experiment [15] can be described thus: RAM signaling pathway blockade in yeast – S. cerevisiae, Pdr1DBD-CYC8 efflux-inhibited sensitized strain, primary screen (AID 1298;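 active = RAM network inhibition above 8.4% in each of two replicates, 3 SD over the compound average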;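 note: 0% = DMSO untreated cells without growth and 100% = 10 µM 1-NA-PP1 full growth; higher means more yeast growth rescued from 5-FOA killing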). Particulars: S. cerevisiae cbk1-as DSE1-URA3 strain, 5-FOA growth OD615, 2 d; at 50 µM; stronger effect = higher value.
Setting [16] is: H69AR cells + 2 uM doxorubicin, measured here: viability with 2 uM doxorubicin, stronger effect = lower value.
[17] abbreviates: H69AR cells, compound alone cytotoxicity.

Structures are written as SMILES. Results filed as inconclusive are left out. Calls of active or inactive are those of the source.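 Rule for the calls, unless noted: active = viability increase at or above a cutoff of the median across tested compounds plus 3 SD (cut at about 8.5% in these data, passing the limit was not always enough); inconclusive = some gains above the cutoff, reason not given; inactive = the rest.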

Broadly, the viability is a read-out of living cells in per cent, often relative to untreated cells. One may read the inhibition as the relative decrease from the control value, in per cent.

Receptor tyrosine-protein kinase erbB-2 (Homo sapiens), sequence (P04626 whole entry, looked up): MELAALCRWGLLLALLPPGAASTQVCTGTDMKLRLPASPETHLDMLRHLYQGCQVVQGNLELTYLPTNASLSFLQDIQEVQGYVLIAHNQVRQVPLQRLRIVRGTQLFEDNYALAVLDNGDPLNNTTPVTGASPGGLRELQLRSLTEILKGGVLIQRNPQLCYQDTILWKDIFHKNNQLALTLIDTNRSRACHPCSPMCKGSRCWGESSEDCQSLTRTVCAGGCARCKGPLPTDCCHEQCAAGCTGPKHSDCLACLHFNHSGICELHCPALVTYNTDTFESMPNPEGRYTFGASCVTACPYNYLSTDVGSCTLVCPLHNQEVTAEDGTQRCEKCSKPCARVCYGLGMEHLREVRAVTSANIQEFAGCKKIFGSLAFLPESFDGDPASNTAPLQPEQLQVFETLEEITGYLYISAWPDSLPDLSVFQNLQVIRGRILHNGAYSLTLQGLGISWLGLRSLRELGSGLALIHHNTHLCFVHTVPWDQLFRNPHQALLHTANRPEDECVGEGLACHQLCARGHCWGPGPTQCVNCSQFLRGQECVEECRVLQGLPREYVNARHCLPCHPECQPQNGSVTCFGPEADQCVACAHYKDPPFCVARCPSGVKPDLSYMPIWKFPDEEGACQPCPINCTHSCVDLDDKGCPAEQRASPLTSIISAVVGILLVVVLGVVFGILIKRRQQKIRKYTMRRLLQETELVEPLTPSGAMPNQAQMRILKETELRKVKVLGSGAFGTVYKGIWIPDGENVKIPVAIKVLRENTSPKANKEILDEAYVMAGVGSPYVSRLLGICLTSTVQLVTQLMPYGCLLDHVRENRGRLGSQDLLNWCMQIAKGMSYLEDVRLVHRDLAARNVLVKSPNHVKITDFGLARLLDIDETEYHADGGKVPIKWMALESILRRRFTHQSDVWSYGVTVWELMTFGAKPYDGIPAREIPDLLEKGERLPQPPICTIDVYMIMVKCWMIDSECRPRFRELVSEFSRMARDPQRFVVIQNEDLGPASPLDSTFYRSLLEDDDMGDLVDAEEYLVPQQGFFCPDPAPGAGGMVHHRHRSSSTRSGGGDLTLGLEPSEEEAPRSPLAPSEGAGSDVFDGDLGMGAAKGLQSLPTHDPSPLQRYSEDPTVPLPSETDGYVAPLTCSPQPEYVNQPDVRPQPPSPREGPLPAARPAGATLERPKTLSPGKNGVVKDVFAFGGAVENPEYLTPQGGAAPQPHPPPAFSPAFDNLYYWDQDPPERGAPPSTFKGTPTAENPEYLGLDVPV

Regarding `COc1ccc(S(=O)(=O)N2CCC(C(=O)Nc3c(F)cccc3F)CC2)cc1`, the viability in experiment [1] is 88.5%; in [3], 88.5% (inactive); in [4] it was 96.5% (inactive); in experiment [5], 97.6% (inactive); in [6] (setting [16]), 96.8%; in experiment [6] (setting [17]), 97.6%. Also, the viability in [12] is 99.6% (inactive); in [13] it was 101% (inactive). In addition, the Her2 level in [2] was 111% (inactive). Further, the differential viability (reversal) in experiment [6] (H69AR cells + 2 uM doxorubicin) is 0.885% (inactive). Also, the inhibition in [7] is 0.93% (inactive); in [8] it was -4.17% (inactive); in experiment [14], 3.77% (inactive). Moreover, the growth inhibition in experiment [9] was -11.9% (inactive); in experiment [10] it was -14.8% (inactive). Besides, the viability increase in experiment [11] was -2.23% (inactive). Further, the RAM network inhibition in experiment [15] is 3.07% (inactive).

On to `COc1ccc(NS(=O)(=O)c2ccc(NC(C)=O)cc2)cc1OC`, for which the viability in experiment [1] was 98.5%; in experiment [3], 98.5% (inactive); in experiment [4], 83.5% (inactive); in experiment [5], 94.5% (inactive); in [6] (setting [16]), 89.5%; in experiment [6] (setting [17]), 94.5%. Further, the viability in experiment [12] was 85.4% (inactive); in experiment [13] it was 85.2% (inactive). Also, the Her2 level in experiment [2] is 99% (inactive). Further, the differential viability (reversal) in experiment [6] (H69AR cells + 2 uM doxorubicin) is 4.97% (inactive). Further, the inhibition in experiment [7] is 2.69% (inactive); in experiment [8], 35.7% (active); in [14], 1.85% (inactive). For the same molecule, the figures for the growth inhibition in experiment [9] and in experiment [10] were 0.65% (inactive) and -9.44% (inactive), respectively. For the same molecule, in experiment [11], the viability increase is 0.44% (inactive). For the same molecule, in experiment [15], the RAM network inhibition was -1.59% (inactive).

As to `O=C(CC1Oc2ccc(Cl)cc2NC1=O)NC1CCCCCC1` (stereo not drawn), the viability is 92.5% in experiment [1]; 92.5% (inactive) in experiment [3]; 78.1% (inactive) in [4]; 88% (inactive) in experiment [5]; 91.6% in [6] (setting [16]); 88% in experiment [6] (setting [17]). Besides, the viability in [12] and in experiment [13] was 102% (inactive) each time. The Her2 level in experiment [2] was 87.5% (inactive). Also, the differential viability (reversal) in experiment [6] (H69AR cells + 2 uM doxorubicin) was -3.67% (inactive). For the same molecule, the results for the inhibition in experiment [7], in [8] and in experiment [14] were -1.47% (inactive), 2.13% (inactive) and 3.56% (inactive), respectively. Besides, the growth inhibition is -4.77% (inactive) in experiment [9] and -8.75% (inactive) in experiment [10]. Moreover, the viability increase in experiment [11] is -1.05% (inactive). Also, the RAM network inhibition in [15] is 4.95% (inactive).

In the case of `Cc1ccc(C)c(C(=O)CC2(O)C(=O)N(C)c3ccccc32)c1` (stereo not drawn), the viability in experiment [1] is 112%; in experiment [3], 112% (inactive); in experiment [4], 105% (inactive); in experiment [5], 92.2% (inactive); in [6] (setting [16]) it was 82.1%; in experiment [6] (setting [17]), 92.2%. The viability in experiment [12] was 107% (inactive); in [13] it was 97.2% (inactive). Also, the Her2 level in experiment [2] is 113% (inactive). The differential viability (reversal) in [6] (H69AR cells + 2 uM doxorubicin) is 10.1% (inactive). Further, the results for the inhibition in experiment [7], in experiment [8] and in experiment [14] were -4.68% (inactive), -1.5% (inactive) and 3.41% (inactive), respectively. The growth inhibition is -8.69% (inactive) in experiment [9] and -12.9% (inactive) in experiment [10]. For the same molecule, in experiment [11], the viability increase was -0.65% (inactive). Also, the RAM network inhibition in experiment [15] is -0.11% (inactive).

Take `Cn1c(Cc2ccccc2)nnc1SCC(=O)NC1CCCCC1`: the viability in experiment [1] is 107%; in experiment [3] it was 107% (inactive); in [4] it was 91.5% (inactive); in [5], 92.5% (inactive); in experiment [6] (setting [16]), 79.6%; in experiment [6] (setting [17]), 92.5%. Moreover, the viability is 97.4% (inactive) in experiment [12] and 103% (inactive) in experiment [13]. Also, in [2], the Her2 level was 94.5% (inactive). Moreover, in experiment [6] (H69AR cells + 2 uM doxorubicin), the differential viability (reversal) was 12.9% (inactive). The inhibition in [7] was -6.08% (inactive); in experiment [8], 3% (inactive); in experiment [14] it was 1.4% (inactive). For the same molecule, the values for the growth inhibition in experiment [9] and in experiment [10] were 1.09% (inactive) and 10% (inactive), respectively. For the same molecule, the viability increase in experiment [11] is 0.74% (inactive). Further, the RAM network inhibition in experiment [15] is 1.4% (inactive).

Consider `Cc1nnc(NC(=O)c2ccco2)s1`, for which the viability was 98.5% in experiment [1]; 98.5% (inactive) in experiment [3]; 98.6% (inactive) in experiment [4]; 104% (inactive) in [5]; 96.3% in experiment [6] (setting [16]); 104% in [6] (setting [17]). Also, the viability in experiment [12] was 94.9% (inactive); in experiment [13], 97.2% (inactive). Further, the Her2 level in experiment [2] was 92.5% (inactive). The differential viability (reversal) in experiment [6] (H69AR cells + 2 uM doxorubicin) was 7.39% (inactive). Besides, the figures for the inhibition in [7], in [8] and in experiment [14] were -4.13% (inactive), 7.21% (inactive) and 0.67% (inactive), respectively. The values for the growth inhibition in experiment [9] and in [10] were -10.1% (inactive) and -8.55% (inactive), respectively. Moreover, the viability increase in experiment [11] was 4.22% (inactive). Also, the RAM network inhibition in [15] was 0.21% (inactive).

Take `COc1ccc(N2CCN(C(c3ccccc3)c3sc4nc(C)nn4c3O)CC2)cc1` (stereo not drawn): the viability was 91.5% in experiment [1]; 91.5% (inactive) in [3]; 82.2% (inactive) in experiment [4]; 90% (inactive) in [5]; 98.4% in experiment [6] (setting [16]); 90% in experiment [6] (setting [17]). In addition, the figures for the viability in experiment [12] and in experiment [13] were 96.8% (inactive) and 97.3% (inactive), respectively. The Her2 level in experiment [2] is 101% (inactive). For the same molecule, in experiment [6] (H69AR cells + 2 uM doxorubicin), the differential viability (reversal) was -8.41% (inactive). Also, the inhibition in experiment [7] is -4.93% (inactive); in experiment [8] it was -2.17% (inactive); in experiment [14], 2.81% (inactive). Also, the growth inhibition in [9] is 1.81% (inactive); in experiment [10] it was -0.505% (inactive). In experiment [11], the viability increase was -1.28% (inactive). In addition, in [15], the RAM network inhibition was -0.02% (inactive).

`CCCCS(=O)(=O)NC1=NCN(CCOC(=O)c2ccccc2)CN1`: the viability in [1] is 95.5%; in experiment [3] it was 95.5% (inactive); in [4], 104% (inactive); in experiment [5] it was 102% (inactive); in [6] (setting [16]), 87.6%; in [6] (setting [17]), 102%. Besides, the figures for the viability in experiment [12] and in experiment [13] were 91.8% (inactive) and 93.2% (inactive), respectively. The Her2 level in experiment [2] was 84.5% (inactive). The differential viability (reversal) in [6] (H69AR cells + 2 uM doxorubicin) is 14.3% (inactive). The inhibition in experiment [7] was -3.6% (inactive); in experiment [8] it was 2.58% (inactive); in experiment [14], 0.005% (inactive). The growth inhibition was -8.81% (inactive) in experiment [9] and -6.13% (inactive) in experiment [10]. Also, in [11], the viability increase is -2.67% (inactive). Moreover, the RAM network inhibition in experiment [15] is 0.98% (inactive).

As to `Cc1nn(C(=O)c2ccoc2C)c(N)c1-c1ccccc1`, the viability is 101% in [1]; 101% (inactive) in experiment [3]; 85.9% (inactive) in experiment [4]; 92.1% (inactive) in experiment [5]; 79.5% in [6] (setting [16]); 92.1% in experiment [6] (setting [17]). Further, the viability was 78.8% (inactive) in experiment [12] and 84.3% (inactive) in [13]. In addition, the Her2 level in experiment [2] was 88.5% (inactive). In addition, the differential viability (reversal) in experiment [6] (H69AR cells + 2 uM doxorubicin) was 12.6% (inactive). Moreover, the values for the inhibition in [7], in [8] and in experiment [14] were -6.27% (inactive), -2.33% (inactive) and 1.68% (inactive), respectively. The growth inhibition in experiment [9] is 13% (inactive); in experiment [10], 10.9% (inactive). Moreover, the viability increase in experiment [11] is 2.64% (inactive). Besides, the RAM network inhibition in [15] was 7.07% (inactive).

Source of the values: PubChem BioAssay.
